SMILES strings stand for the structures. The source made the active and inactive calls. Entries that show only a call come without a potency. The call rests on the fitted dose curve.

Muscarinic acetylcholine receptor M1 (Homo sapiens), sequence (P11229 whole entry, looked up): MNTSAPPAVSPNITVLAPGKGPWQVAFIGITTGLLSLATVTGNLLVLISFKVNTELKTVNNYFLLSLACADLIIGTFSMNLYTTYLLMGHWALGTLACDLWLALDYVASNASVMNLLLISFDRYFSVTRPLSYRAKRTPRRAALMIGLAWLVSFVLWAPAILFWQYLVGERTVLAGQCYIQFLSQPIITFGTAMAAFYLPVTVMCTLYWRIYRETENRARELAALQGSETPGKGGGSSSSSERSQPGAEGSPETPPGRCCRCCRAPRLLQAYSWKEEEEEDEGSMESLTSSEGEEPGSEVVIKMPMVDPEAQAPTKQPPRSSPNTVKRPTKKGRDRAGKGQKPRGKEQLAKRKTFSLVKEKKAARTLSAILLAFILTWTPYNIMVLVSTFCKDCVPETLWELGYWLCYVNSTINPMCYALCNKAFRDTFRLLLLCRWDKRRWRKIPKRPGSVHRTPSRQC

This experiment addresses Muscarinic acetylcholine receptor M1 (Homo sapiens) (UniProt P11229). Put plainly: Cholinergic receptor muscarinic 1 (CHRM1) small molecule agonists, cell-based qHTS assay (AID 1963589). Further: nearly all actives have a fitted effect of over 35% in size. The note with it: CHRM1-CHO cells, agonist mode, calcium flux fluorescence; series mostly up to 76.8 µM. An excerpt:
National Center for Advancing Translational Sciences [NCATS]
Division of Preclinical Innovation [DPI]
U.S. Environmental Protection Agency [EPA]
National Institutes of Environmental Health Sciences [NIEHS]
National Toxicology Program [NTP]
U.S. Food and Drug Administration [FDA]
The CHRM1 is a muscarinic receptor. This receptor plays a crucial role in learning and memory processes and has long been identified as a promising therapeutic target for the improvement of cognitive decline in Alzheimer's disease (AD). The CHRM1-CHO cell line stably expressing human muscarinic acetylcholine receptor M1 (CHRM1) can be used for screening agonists and antagonists of interactions between CHRM1 and its ligands. The CHRM1-CHO Calcium Flux Assay is a homogeneous fluorescence-based assay for detecting the intracellular calcium level using FDSS kinetic plate reader system.
CHRM1-CHO cells were dispensed at 1000 cells/3uL/well in 1536-well black-clear bottom plates using a Multidrop Dispenser. After the assay plates were incubated at a 37 C/5% CO2 incubator for 18 h, 3 uL of Dye Loading Buffer was transferred to the assay plate by a Flying Reagent Dispenser. The assay plates were incubated at 37 C for 1h. For agonist mode, 23 nL of compounds dissolved in DMSO, positive controls or DMSO only was transferred to the assay plate by a pin tool. […] Each test compound was measured at 15 concentrations in three independent runs.
Turning to `CC(=O)Oc1ccc(C(C)=O)cc1`, the Potency result is “inactive”.
On the same count and under the same terms, to `Oc1ccc2c(c1)CCC2` belongs “inactive”.
For the compound `CC(=O)C(C)=O`, the Potency result was “inactive”.
The same measure, in the same setting: to `CN1CCN(C2=Nc3ccccc3Oc3ccc(Cl)cc32)CC1` belongs “inactive”.
Same read-out and setting: next, `CC(=O)Nc1ccccc1C`: “inactive”.
On the same count and under the same terms, to `C/C=C/C(=O)Oc1c(CCCCCC(C)C)cc([N+](=O)[O-])cc1[N+](=O)[O-]` belongs “inactive”; to `C=CCn1c(=O)n([C@@H]2O[C@H](CO)[C@@H](O)[C@H]2O)c2nc(N)[nH]c(=O)c21`, “inactive”.
Take `CC(C)=CCC/C(C)=C/CC/C(C)=C/CCC(=O)OC/C=C(\C)CCC=C(C)C`: the Potency result was “inactive”.
Same read-out and setting: to `CCOC(=O)[C@H](C)O` belongs “inactive”; to `Nc1ccc(Cl)cc1[N+](=O)[O-]`, “inactive”.
On to `CCN1CCN(c2cc(-c3ccc(F)cc3)c3c(n2)CCCCCC3)CC1`, for which the activation was 2.2% [at 15.8 µM] (inactive).
On to `c1cnc2c(n1)CCCC2`, for which the Potency result is “inactive”.
Still for that read-out and setting: next, `CCCCCCCCSCc1cc(C)c(O)c(CSCCCCCCCC)c1`: “inactive”.
Same read-out and setting: to `CCCCCCCCCC(=O)OCC` belongs “inactive”.
`O=C(OCC1(COC(=O)c2cccnc2)CCCC(COC(=O)c2cccnc2)(COC(=O)c2cccnc2)C1O)c1cccnc1`: the Potency result was “inactive”.
Regarding `CCCSS/C(CCO)=C(\C)N(C=O)Cc1cnc(C)nc1N`, the Potency result is “inactive”.
As to `CCCCC(CC)CN1C(=O)C2C3C=CC(C3)C2C1=O` (stereo not given), the Potency entry is “inactive”.
Take `Oc1ccc(-c2ccc(O)cc2)cc1`: the Potency entry was “inactive”.
Same read-out and setting: to `CS(=O)(=O)c1ccc([C@@H](C[C@H]2CCC(=O)C2)C(=O)Nc2cnccn2)cc1Cl` belongs “inactive”.
With `O=C1CCC(C2CCCCC2)CC1`, the Potency result is “inactive”.
The same measure, in the same setting: to `CC(C)(C)CC(=O)OCC(=O)[C@@]1(O)CC[C@H]2[C@@H]3CCC4=CC(=O)C=C[C@]4(C)[C@H]3[C@@H](O)C[C@@]21C` belongs “inactive”; to `CCCCS`, “inactive”; to `CC1=CC(=O)CC(C)(C)C1=O`, “inactive”.
As to `Nc1ccc(S(=O)(=O)O)c(N)c1`, the Potency entry was “inactive”.
For the compound `O=C(/C=C/c1ccccc1)OC/C=C/c1ccccc1`, the Potency result is “inactive”.
In the case of `CC1(C)CC(OC(=O)CCCCCCCCC(=O)OC2CC(C)(C)NC(C)(C)C2)CC(C)(C)N1`, the activation is -1.98% [at 15.8 µM] (inactive).
Regarding `C=CC(C)(CCC=C(C)C)OC(=O)C(C)C` (stereo not given), the Potency entry is “inactive”.
Take `CC(=O)Nc1ccn(C2COC(COC(=O)c3ccccc3)O2)c(=O)n1` (stereo not given): the Potency result was “inactive”.
Regarding `CC[N+](CC)(CC)Cc1ccccc1`, the Potency entry is “inactive”.
On to `CC(Cl)C(Cl)Cl` (stereo not given), for which the Potency result is “inactive”.
As to `Nc1ccc(Oc2cccc(Oc3ccc(N)cc3)c2)cc1`, the Potency result was “inactive”.
For `CN=C(NC#N)Nc1ccc(C2=NNC(=O)CC2C)cc1` (stereo not given), the Potency result was “inactive”.
Regarding `Cc1[nH]c(=O)c(C#N)cc1-c1ccc2nccn2c1`, the Potency entry is “inactive”.
For the compound `O=C1OC(=O)c2cc([N+](=O)[O-])ccc21`, the Potency result was “inactive”.
`C[C@H]1NCc2cc(-c3ccc4c(=O)c(C(=O)O)cn(C5CC5)c4c3OC(F)F)ccc21`: the activation was -0.122% [at 15.8 µM] (inactive).
For the compound `Nc1ccccc1O`, the Potency result was “inactive”.
Take `CCn1c2ccccc2c2cc([N+](=O)[O-])ccc21`: the Potency entry is “inactive”.
Same read-out and setting: next, `N#Cc1cscn1`: “inactive”; `O=C1CCCN1CCO`: “inactive”.
Turning to `C=COCC(C)C`, the Potency entry is “inactive”.

(Values after PubChem BioAssay (Tox21).)
